Measurements published in PMC4081100, “A DNA-binding-site landscape and regulatory network analysis for NAC transcription factors in Arabidopsis thaliana”.

Columns and labels:
Test in all cases: universal protein binding microarray (PBM); transcription factors of Arabidopsis thaliana; high values mean tight binding
GST-ANAC092(1-176) = target: T1, GST-ANAC092(1-176) (Arabidopsis thaliana, UniProt Q9FKA0 1-176); conditions: protein: recombinant; tags: GST; chain copies: 2; dsDNA, one strand shown
T1 sequence: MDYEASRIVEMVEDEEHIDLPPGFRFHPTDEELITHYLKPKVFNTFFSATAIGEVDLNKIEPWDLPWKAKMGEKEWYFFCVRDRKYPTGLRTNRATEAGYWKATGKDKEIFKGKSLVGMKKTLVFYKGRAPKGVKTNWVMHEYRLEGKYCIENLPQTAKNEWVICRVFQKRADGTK
In short: (§1)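 For zinc-finger proteins, zinc acetate was added while GST-tagged NAC-domain, full-length or DNA-binding-domain proteins were induced in cells. Purification used glutathione–Sepharose 4B, and quantification used A280 or anti-GST western blot. Custom all-10-mer Agilent 4 × 180K arrays, made double-stranded by primer extension, each received a protein at 200 to 500 nM final in duplicate. Scoring covered gapped and ungapped 8-mers, with binding given as the normalised enrichment score (E-score).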

GST-ANAC019 NAC domain = target: T2, GST-ANAC019 NAC domain (Arabidopsis thaliana, UniProt Q9C932 14-162); conditions: protein: recombinant; tags: GST; chain copies: 2; dsDNA, one strand shown
T2 sequence: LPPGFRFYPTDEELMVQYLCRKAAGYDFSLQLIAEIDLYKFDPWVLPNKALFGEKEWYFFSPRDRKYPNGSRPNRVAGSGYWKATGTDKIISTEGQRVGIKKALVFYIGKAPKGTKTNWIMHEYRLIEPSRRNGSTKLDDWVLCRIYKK
In short: as §1

GST-ANAC055(1-171) = target: T3, GST-ANAC055(1-171) (Arabidopsis thaliana, UniProt Q9LDY8 1-171); conditions: protein: recombinant; tags: GST; chain copies: 2; dsDNA, one strand shown
T3 sequence: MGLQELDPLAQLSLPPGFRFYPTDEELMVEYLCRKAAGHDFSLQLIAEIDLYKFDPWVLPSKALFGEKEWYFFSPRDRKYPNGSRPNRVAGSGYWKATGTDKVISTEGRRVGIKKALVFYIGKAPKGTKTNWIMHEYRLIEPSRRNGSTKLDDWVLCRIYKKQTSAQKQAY
In short: as §1

GST-ATAF1 NAC domain = target: T4, GST-ATAF1 NAC domain (Arabidopsis thaliana, UniProt Q39013 7-158); conditions: protein: recombinant; tags: GST; chain copies: 2; dsDNA, one strand shown
T4 sequence: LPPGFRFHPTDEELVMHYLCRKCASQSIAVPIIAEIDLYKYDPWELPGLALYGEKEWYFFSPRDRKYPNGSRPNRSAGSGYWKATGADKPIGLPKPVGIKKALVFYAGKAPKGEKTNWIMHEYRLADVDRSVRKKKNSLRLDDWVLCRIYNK
In short: as §1

[1] = target: T5, GST-ANAC092(1-285) full length (Arabidopsis thaliana, UniProt Q9FKA0 1-285); conditions: protein: recombinant; tags: GST; chain copies: 2; dsDNA, one strand shown
T5 sequence: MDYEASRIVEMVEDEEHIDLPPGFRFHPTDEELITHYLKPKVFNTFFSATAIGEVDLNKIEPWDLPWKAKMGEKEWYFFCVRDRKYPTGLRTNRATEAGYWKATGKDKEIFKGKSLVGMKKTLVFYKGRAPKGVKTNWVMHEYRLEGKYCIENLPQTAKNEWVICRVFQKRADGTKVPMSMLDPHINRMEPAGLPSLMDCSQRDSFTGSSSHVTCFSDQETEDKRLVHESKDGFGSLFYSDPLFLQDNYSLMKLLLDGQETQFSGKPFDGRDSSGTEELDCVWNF
In short: as §1

GST-NST2(1-184) = target: T6, GST-NST2(1-184) (Arabidopsis thaliana, UniProt Q9M274 1-184); conditions: protein: recombinant; tags: GST; chain copies: 2; dsDNA, one strand shown
T6 sequence: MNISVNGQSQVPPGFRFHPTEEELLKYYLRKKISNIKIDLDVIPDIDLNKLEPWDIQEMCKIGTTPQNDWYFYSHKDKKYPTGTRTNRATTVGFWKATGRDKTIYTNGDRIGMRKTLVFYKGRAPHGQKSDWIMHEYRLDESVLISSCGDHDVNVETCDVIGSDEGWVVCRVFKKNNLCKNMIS
In short: as §1

GST-SND1(1-203) = target: T7, GST-SND1(1-203) (Arabidopsis thaliana, UniProt Q9LPI7 1-203); conditions: protein: recombinant; tags: GST; chain copies: 2; dsDNA, one strand shown
T7 sequence: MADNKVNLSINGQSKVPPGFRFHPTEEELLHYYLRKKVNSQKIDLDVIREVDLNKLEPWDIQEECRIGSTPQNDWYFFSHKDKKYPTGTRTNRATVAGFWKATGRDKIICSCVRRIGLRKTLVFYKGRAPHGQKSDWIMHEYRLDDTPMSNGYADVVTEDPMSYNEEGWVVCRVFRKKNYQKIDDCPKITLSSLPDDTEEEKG
In short: as §1

GST-VND3 NAC domain = target: T8, GST-VND3 NAC domain (Arabidopsis thaliana, UniProt Q9FH59 12-162); conditions: protein: recombinant; tags: GST; chain copies: 2; dsDNA, one strand shown
T8 sequence: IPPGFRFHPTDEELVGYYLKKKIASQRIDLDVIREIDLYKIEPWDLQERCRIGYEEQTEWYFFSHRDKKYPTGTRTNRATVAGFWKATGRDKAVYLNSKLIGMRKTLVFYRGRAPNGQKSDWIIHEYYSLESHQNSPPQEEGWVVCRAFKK
In short: as §1

GST-VND7 NAC domain = target: T9, GST-VND7 NAC domain (Arabidopsis thaliana, UniProt Q9C8W9 9-158); conditions: protein: recombinant; tags: GST; chain copies: 2; dsDNA, one strand shown
T9 sequence: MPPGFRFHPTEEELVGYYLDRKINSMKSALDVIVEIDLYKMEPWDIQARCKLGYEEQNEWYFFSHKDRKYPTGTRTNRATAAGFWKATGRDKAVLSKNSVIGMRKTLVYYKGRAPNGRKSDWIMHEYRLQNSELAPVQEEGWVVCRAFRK
In short: as §1

GST-NTL6(1-168) = GST-NTL6(1-168) (Arabidopsis thaliana, UniProt Q9SCK6 1-168); conditions: protein: recombinant; tags: GST; chain copies: 2; dsDNA, one strand shown
In short: as §1

GST-WRKY1(266-371) = GST-WRKY1(266-371) (Arabidopsis thaliana, UniProt Q9SI37 266-371); conditions: protein: recombinant; tags: GST; dsDNA, one strand shown
In short: as §1

GST-NAP(1-166) = target: T10, GST-NAP(1-166) (Arabidopsis thaliana, UniProt O49255 1-166); conditions: protein: recombinant; tags: GST; chain copies: 2; dsDNA, one strand shown
T10 sequence: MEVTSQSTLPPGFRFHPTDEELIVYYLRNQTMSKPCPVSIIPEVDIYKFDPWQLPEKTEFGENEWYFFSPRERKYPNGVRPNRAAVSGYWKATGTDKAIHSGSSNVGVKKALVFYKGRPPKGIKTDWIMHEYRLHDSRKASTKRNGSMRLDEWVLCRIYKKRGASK
In short: as §1

GST-NTL8 NAC domain = target: T11, GST-NTL8 NAC domain (Arabidopsis thaliana, UniProt Q9XIN7 14-156); conditions: protein: recombinant; tags: GST; chain copies: 2; dsDNA, one strand shown
T11 sequence: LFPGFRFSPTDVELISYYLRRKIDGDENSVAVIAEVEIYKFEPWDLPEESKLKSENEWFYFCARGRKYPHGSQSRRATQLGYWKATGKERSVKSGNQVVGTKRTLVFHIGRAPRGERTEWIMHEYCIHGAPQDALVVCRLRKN
In short: as §1

Sequence of GST-NTL6(1-168) (Q9SCK6 1-168): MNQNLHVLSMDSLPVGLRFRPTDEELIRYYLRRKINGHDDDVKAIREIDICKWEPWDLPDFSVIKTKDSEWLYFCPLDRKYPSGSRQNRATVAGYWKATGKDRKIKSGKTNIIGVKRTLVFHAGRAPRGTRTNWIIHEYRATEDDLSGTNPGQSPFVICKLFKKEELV
Sequence of GST-WRKY1(266-371) (Q9SI37 266-371): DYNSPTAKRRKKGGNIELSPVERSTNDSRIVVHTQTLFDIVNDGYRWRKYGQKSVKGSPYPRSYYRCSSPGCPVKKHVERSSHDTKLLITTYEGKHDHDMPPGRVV

Row | Sequence | binding signal (GST-ANAC092(1-176)) | binding signal (GST-ANAC019 NAC domain) | binding signal (GST-ANAC055(1-171)) | binding signal (GST-ATAF1 NAC domain) | binding signal [1] | binding signal (GST-NST2(1-184)) | binding signal (GST-SND1(1-203)) | binding signal (GST-VND3 NAC domain) | binding signal (GST-VND7 NAC domain) | binding signal (GST-NTL6(1-168)) | binding signal (GST-WRKY1(266-371)) | binding signal (GST-NAP(1-166)) | binding signal (GST-NTL8 NAC domain)
1 | CACGCTAC | 0.46 E-score | 0.167 E-score | 0.0982 E-score | 0.167 E-score | 0.476 E-score | 0.298 E-score | 0.441 E-score | 0.0671 E-score | 0.135 E-score | – | – | – | –
2 | CAAAAGTC | 0.0755 E-score | – | 0.138 E-score | 0.222 E-score | 0.112 E-score | 0.252 E-score | 0.133 E-score | 0.141 E-score | – | 0.0864 E-score | 0.432 E-score | – | –
3 | GTACGCGA | 0.245 E-score | – | 0.0563 E-score | 0.234 E-score | 0.4 E-score | 0.129 E-score | 0.288 E-score | 0.11 E-score | 0.133 E-score | – | – | 0.188 E-score | –
4 | AATTACGC | 0.17 E-score | – | 0.155 E-score | 0.18 E-score | 0.243 E-score | 0.199 E-score | 0.428 E-score | 0.119 E-score | 0.13 E-score | – | – | 0.144 E-score | –
5 | GCACGCTA | 0.445 E-score | 0.207 E-score | 0.117 E-score | – | 0.474 E-score | 0.173 E-score | 0.409 E-score | 0.111 E-score | 0.0845 E-score | – | – | – | –
6 | CAGTCAAC | 0.0753 E-score | – | – | 0.084 E-score | – | – | 0.0832 E-score | 0.0605 E-score | – | – | 0.491 E-score | – | –
7 | AGACGTAA | 0.425 E-score | 0.453 E-score | 0.389 E-score | 0.437 E-score | 0.424 E-score | 0.282 E-score | 0.408 E-score | 0.42 E-score | 0.42 E-score | – | – | 0.456 E-score | 0.139 E-score
8 | ACAAGTTA | 0.362 E-score | – | 0.106 E-score | 0.162 E-score | 0.41 E-score | 0.194 E-score | 0.216 E-score | 0.152 E-score | 0.146 E-score | – | – | – | –
9 | AGTCAAAC | – | 0.0687 E-score | 0.103 E-score | 0.109 E-score | – | 0.0701 E-score | 0.126 E-score | 0.103 E-score | – | 0.0896 E-score | 0.491 E-score | 0.0582 E-score | 0.07 E-score
10 | ACGCTACT | 0.385 E-score | 0.123 E-score | 0.226 E-score | 0.288 E-score | 0.425 E-score | 0.314 E-score | 0.394 E-score | 0.241 E-score | – | – | 0.092 E-score | 0.236 E-score | 0.0894 E-score
11 | ACGTTACA | 0.354 E-score | – | 0.157 E-score | 0.244 E-score | 0.404 E-score | 0.222 E-score | 0.362 E-score | 0.217 E-score | 0.153 E-score | – | – | 0.23 E-score | –
12 | ATACGCCA | 0.455 E-score | – | 0.22 E-score | 0.331 E-score | 0.455 E-score | 0.283 E-score | 0.398 E-score | 0.192 E-score | 0.247 E-score | – | – | 0.201 E-score | 0.0758 E-score
13 | GACACGGC | 0.235 E-score | 0.42 E-score | 0.351 E-score | 0.278 E-score | 0.387 E-score | – | 0.116 E-score | 0.328 E-score | 0.348 E-score | – | – | 0.237 E-score | 0.0582 E-score
14 | ATTTCTTA | – | – | 0.0799 E-score | 0.19 E-score | 0.185 E-score | 0.126 E-score | 0.225 E-score | 0.0914 E-score | 0.148 E-score | 0.409 E-score | – | – | –
15 | ACGGCACT | 0.331 E-score | 0.467 E-score | 0.449 E-score | 0.454 E-score | 0.393 E-score | 0.187 E-score | 0.174 E-score | 0.402 E-score | 0.453 E-score | – | – | 0.425 E-score | 0.0691 E-score
16 | GGTCAAAA | 0.0966 E-score | – | 0.0727 E-score | – | – | – | 0.123 E-score | 0.0741 E-score | – | 0.101 E-score | 0.478 E-score | – | 0.116 E-score
